# Assay results published in ChEMBL document CHEMBL3988442, “University of Dundee, Small-Polar-MMV Screening Library” (2021).
# Out of some 53,000 compounds screened, about 900 (1.7%) showed an effect of 50% or more. This is one part of a sample in which strong results are shown more often than they occur.
# System: Mycobacterium tuberculosis
# Test: Cornell - Phenotypic assay to identify agents that inhibit growth of Mycobacterium tuberculosis
# Format: functional
# Parameters: scale not given: direction of the effect not stated beside the values
# Settings: 10 mM as filed; unlikely as a test dose
row,Compound,Percent Effect [%]
1,Cc1nccc(CN2Cc3nccn3CC2c2ccccc2)n1 (centres undefined),-4.199
2,O=S(=O)(Nc1cnc(N2CCOCC2)nc1)c1ccc(C(F)(F)F)cc1,57.68
3,CSCC(=O)Nc1nccn1Cc1ccc(Br)cc1,106.3
4,CCOc1c(Cl)cc(/C=C/c2ncc(C(=O)O)s2)cc1OC,33.38
5,Cn1ncc2c(N3CCS(=O)(=O)CC3)nc(C3CCCC3)nc21,-13.36
6,O=C(CC1COCCN1)N1CCC(N2CCc3ccccc3C2)CC1 (centres undefined),-14.32
7,CC(C)c1nnc(NC(=O)N(C)Cc2ccncc2)s1,-15.27
8,COc1cccc(C2CC(=O)Nc3nc(N4CCCCC4)sc32)c1OC (centres undefined),70.71
9,CCCN1CCC(c2cc(CCOc3ccc(C(F)(F)F)cc3)[nH]n2)C1 (centres undefined),74.52
10,CN1CCN(c2nsc(-c3cccnc3)c2C#N)CC1,-23.91
11,C/N=C1\c2cc3cc(OC)ccc3n2CCN1C.Cl,-3.392
12,Cc1cccc(CN2CCC3(CCN(c4ccccn4)C3)C2=O)c1.O=C(O)C(F)(F)F (centres undefined),27.3
13,COc1ccc(N2CCC(N3C[C@H](NC(C)=O)[C@@H](C(C)C)C3)CC2)cc1,33.6
14,Cn1ccc2cc(C(=O)NC3CCOC(C)(C)C3)ccc21 (centres undefined),38.28
15,CC(Nc1nc(-c2ccccc2)nc2c1CCNCC2)c1cccnc1 (centres undefined),76.64
16,CN1C[C@@H](C(=O)NC(C)(C)C)[C@@]2(COc3ccc(F)cc3C2=O)C1,28.72
17,Cc1ccc(CN2CC[C@H]3C[C@H](c4nc(C5CC5)cs4)O[C@@H]3C2)o1,67.24
18,Cl.O=C(NCCn1nc(C2CCNC2)c2cccnc21)c1ccccn1 (centres undefined),-9.907
19,CC(=O)Nc1ccc(Oc2ccc3c(c2)OCO3)nc1,12.25
20,Cn1cccc1C(O)CNC(=O)c1cccc(Cl)c1 (centres undefined),49.37
21,CCCn1nccc1C(=O)Nc1ncc(C)s1,29.79
22,CNS(=O)(=O)CC(=O)N1CCCc2cc(Br)ccc21,-18.99
23,Cc1nc(CNCc2cccc(OC34CCCN(CC3)C4)c2)n[nH]1 (centres undefined),22.09
24,CN1CC(=O)N(c2cccc(F)c2)CC12CCNC2 (centres undefined),-13.58
25,CCCN1CCCn2nc(CNS(=O)(=O)c3cccc(F)c3)cc2C1,-34.67
26,Cc1ccc(C(=O)N2C[C@H]3CCC[C@@]3(COc3ccccn3)C2)nc1.O=C(O)C(F)(F)F.O=C(O)C(F)(F)F,19.03
27,COc1ccc(CN2CCC3(CCCN(C)C3=O)C2)c(Cl)c1OC (centres undefined),41.14

row,Compound,Percent Effect [%]
1,COc1cc(C2Nc3cc(Cl)ccc3C3=NCCN32)cc(OC)c1OC (centres undefined),-27.36
2,CSc1ncccc1C(=O)NCC(c1ccco1)N(C)C (centres undefined),23
3,O=C1CCC2(CCN(Cc3ccsc3)CC2)N1Cc1ccccc1,26.5
4,O=C(c1ccc(O)c(Cl)c1)N1CCN(c2nccs2)CC1,19.4
5,CCOCCN1CCN(CCc2nc3ccccc3c(=O)[nH]2)CC1,106.8
6,COc1ccc(S(=O)(=O)Nc2cnc(N(C)C)nc2)cc1,-14.34
7,CN(C)c1nc2n(c(=O)n1)CCN2C(=O)Nc1cccc(Cl)c1,-1.647
8,Cc1cc(O)cc(C2CCCN2C(=O)c2ccn(C)n2)n1 (centres undefined),-43.03
9,CCc1ccc2c(C3CN(S(C)(=O)=O)C3)ncn2c1,13.01
10,O=C(Nc1cccc(OCc2ccc(F)cc2)c1)C1COCCO1 (centres undefined),107.1
11,CC(C)c1cc(CN2CCC(N)CC2)no1,-17.69
12,CN(Cc1cccnc1)c1nc(-c2ccccn2)nc2c1CCNCC2,31.77
13,Cc1noc(NCc2ccc(F)cc2)n1,-8.844
14,Cc1c(C(=O)N(C)CC(F)(F)F)nnn1-c1ccc(F)cc1,26.05
15,CCc1c(C)sc(NC(=O)CN2CCOCC2)c1C(=O)OC,13.88
16,CC(C)CC(=O)Nc1ccccc1Oc1ccsc1C(=O)O,8.037
17,COc1ccc(CNC(C)c2cnn(C)c2)cc1OC1CCCC1 (centres undefined),9.224
18,CC(C)CN1Cc2nc(N)ncc2C1=O,0.3963
19,COCCC(=O)N(CCC#N)c1ccc2c(c1)OCCO2,0.8387
20,CCc1c(O)nc(SCC(=O)Nc2ccccc2)n(C(C)CC)c1=O (centres undefined),65.15
21,Cc1cc(N(C)CC2COc3ccccc3O2)nc(C)n1 (centres undefined),22.34
22,NC(=O)c1ccc(C2CCCN2C(=O)CCc2nc3ccccc3s2)s1 (centres undefined),-11.96
23,N#Cc1ncn(Cc2c(F)cccc2Cl)n1,3.788
24,COCc1nc2cc(NCc3cc[nH]n3)ccc2o1,106.8
25,Cc1cc(C)n(C2CN(CC(=O)N(C)Cc3ccco3)C2)n1,-1.246
26,CN1CCCN(C(=O)c2cnsn2)c2cc(Cl)ccc21,23.17
27,CS(=O)(=O)NC[C@H]1OC[C@H]2CN(CCc3ccccc3)CC[C@H]21.O=C(O)C(F)(F)F,1.676
